GLP-1R agonist: qHTS of GLP-1 Receptor Agonists; Glucagon-like peptide 1 receptor (Homo sapiens), P43220; Potency, µM (highest dose often 45.6 µM), actives largely listed as activators; HEK293 GLP-1R CRE-luciferase, luminescence, 4-6 h; cells express a hypersensitive GLP-1R form; 380,000 compounds, 0.007% hits; AID 624172, 2012
DRD3 antagonist: qHTS of D3 Dopamine Receptor Antagonist: qHTS; D(3) dopamine receptor (Homo sapiens), P35462; D3R cells, DiscoveRx beta-arrestin luminescence, antagonist mode; stronger effect = lower value; max response, negative = inhibition, %; 360,000 compounds, 2.5% hits; in the data active = max response below about -50%; inconclusive = no clear call, values can overlap the other calls
Target sequence (P35462 whole entry, looked up): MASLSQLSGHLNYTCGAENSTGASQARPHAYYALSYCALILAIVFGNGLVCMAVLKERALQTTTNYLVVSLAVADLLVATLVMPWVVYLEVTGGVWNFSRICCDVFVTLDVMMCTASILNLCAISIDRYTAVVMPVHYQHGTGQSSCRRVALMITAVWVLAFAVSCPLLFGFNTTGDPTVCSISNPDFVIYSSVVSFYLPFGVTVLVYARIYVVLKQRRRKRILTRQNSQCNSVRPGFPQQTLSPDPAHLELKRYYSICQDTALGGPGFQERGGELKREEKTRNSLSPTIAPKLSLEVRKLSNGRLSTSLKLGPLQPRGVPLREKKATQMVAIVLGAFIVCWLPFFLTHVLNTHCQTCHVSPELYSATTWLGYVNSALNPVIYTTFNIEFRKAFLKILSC
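Cells expressing the human receptor were seeded at 1500 cells/well, incubated overnight at 37 degrees C in 5% CO2, then exposed to library compounds with dopamine controls for 90 minutes at 37 degrees C before luminescent detection.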
GLP-1R inv ag: qHTS of GLP-1 Receptor Inverse Agonists (Inhibition Mode) | Glucagon-like peptide 1 receptor (Homo sapiens), P43220 | HEK293 GLP-1R CRE-luciferase, luminescence, 24 h; GLP-1R form is constitutively active | Potency, µM (doses to about 38.3 µM), actives largely listed as inhibitors | 410,000 compounds, 1.6% hits | AID 624417, 2012; note: nearly all actives have a fitted effect of over 55% in size
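Cells are plated, allowed 12 hours at 37 deg C, then treated with compounds for 24 hr before luciferase detection reagent is added and luminescence is read after 12 min at room temperature. The HEK293 line carries constitutively active GLP-1R with a cAMP-responsive reporter.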
DRD3 agonist: qHTS of D3 Dopamine Receptor Agonist: qHTS; D3R DiscoveRx beta-arrestin cells, luminescence, 90 min; max activation, %; 410,000 compounds, 0.58% hits; in the data active = max activation above about 30%
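Cells at 1500/well, incubated overnight, then treated with pinned compounds (dopamine as control) for 90 min at 37 degrees C. DiscoveRx reagent added for 30 - 60 minutes at room temperature; luminescence read.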
Large screens that a line does not name were inactive. A selection: hits, their analogues and other compounds. The true share with any hit is near 4.3%. Unless noted, calls come from the whole dose curve; as a rule, active = well fitted curve in the direction sought with a large enough effect; inconclusive = small, poorly fitted or top-dose-only effect, or another doubt; inactive = no such curve, though single readings can be large; an effect the other way counts as inactive or inconclusive.

CCc1nc2c(OCCC3CCCCC3)cccn2c1N(C)C(=O)c1cccs1	DRD3 antagonist -100.6, GLP-1R inv ag inconclusive
O=C(O)CC1S/C(=N/N=C/c2ccc(-c3ccccc3[N+](=O)[O-])o2)NC1=O (configuration not stated)	none
CC(C)c1ccc(NS(=O)(=O)c2ccc3[nH]cc(C(=O)NCC4CCCO4)c(=O)c3c2)cc1 (configuration not stated)	none (no result: GLP-1R agonist, DRD3 antagonist)
COc1cc(/C=C2/CCCC(C(=O)C(F)(F)F)=C2O)ccc1O	none
CCCCC1C(=O)NN(c2ccccc2)C1=O (configuration not stated)	GLP-1R inv ag 1.8µM
COC(=O)c1ccc(NC(=O)CSc2nc3cc4ccccc4cc3[nH]2)cc1	none (no result: GLP-1R agonist, DRD3 antagonist)
Cc1cc(C)c(S(=O)(=O)NCC(c2cccs2)S(=O)(=O)c2ccccc2)c(C)c1 (configuration not stated)	none (no result: GLP-1R agonist, DRD3 antagonist)
Cc1ccc([C@@H]2CC=C(C(=O)O)[C@H](c3ccc(Cl)cc3)N2S(=O)(=O)c2ccc(C)cc2)cc1	DRD3 antagonist inconclusive, GLP-1R inv ag inconclusive
CCc1ccc(OCC(=O)NCCN(C)C)c(Br)c1	GLP-1R inv ag 10µM
Cc1cccc(NC(=O)C23CCC(C)(C2Br)C3(C)C)c1 (configuration not stated)	GLP-1R inv ag 3.5µM
CCOc1ccc(S(=O)(=O)N2CCN(CC)CC2)cc1NC(=O)c1ccccc1F	GLP-1R inv ag inconclusive
Cc1ccc2c(c1)N(CC(=O)Nc1ccccc1C(F)(F)F)C(=O)c1cccnc1O2	none (no result: GLP-1R agonist, DRD3 antagonist)
CCCCCCn1c(CN2CCN(Cc3ccccc3)CC2)nc2c1c(=O)n(C)c(=O)n2C	DRD3 antagonist -51.9
COc1ccccc1NC(=O)Cn1c(=O)n(CC(=O)NCc2ccccc2Cl)c(=O)c2sccc21	none (no result: GLP-1R agonist, DRD3 antagonist)
Cc1cccc(C)c1NC(=O)C(=O)NCC(c1ccc2c(c1)OCO2)N1CCOCC1 (configuration not stated)	none (no result: GLP-1R agonist, DRD3 antagonist)
CC(=O)N1CCc2cc(CNS(=O)(=O)c3ccccc3C(F)(F)F)ccc21	DRD3 agonist 61 (no result: GLP-1R agonist, DRD3 antagonist)
COc1cc(OC)cc(C(=O)Nc2ccc3nc(N4CCCCC4)cc(C)c3c2)c1	GLP-1R inv ag 11.2µM (no result: GLP-1R agonist, DRD3 antagonist)
COC1=C(C(=O)O)N2C(=O)[C@@H](NC(=O)[C@H](N)C3=CCC=CC3)[C@H]2SC1	none (no result: GLP-1R agonist, DRD3 antagonist, GLP-1R inv ag)
CC(C)CCn1nnc2sc(-c3ccccc3)cc2c1=O	none (no result: GLP-1R agonist, DRD3 antagonist)
CCOc1cccc2sc(N(CCN(C)C)C(=O)c3cc4ccccc4cc3OC)nc12	DRD3 antagonist -71, GLP-1R inv ag inconclusive
c1ccc(CN2CCC(CNc3ncnc4ccccc34)C2)cc1 (configuration not stated)	DRD3 antagonist -64, GLP-1R inv ag inconclusive
CCOc1ccc(-c2[nH]ncc2Oc2ccccc2OC)c(O)c1	GLP-1R inv ag 8.9µM
O=C1c2ccccc2NC(c2cccc(F)c2)N1Cc1ccco1 (configuration not stated)	DRD3 antagonist -61.0
COc1cc(O)ccc1C1CC(=O)Nc2c1c(=O)nc(SCc1ccccc1C)n2C (configuration not stated)	none (no result: GLP-1R agonist, DRD3 antagonist)
COc1ccc(C(OCC(O)CNC(C)c2ccccc2)c2ccc(OC)cc2)cc1 (configuration not stated)	GLP-1R inv ag 10µM
CC(C)(C)Cc1c(-c2cccc(Cl)c2)nc2ccc(Br)cn12	DRD3 antagonist -108.5
CCCn1c2ccccc2c2cnn(CC(=O)Nc3ccc(C)cc3Br)c(=O)c21	GLP-1R inv ag inconclusive (no result: GLP-1R agonist, DRD3 antagonist)
CCCCN(C=O)c1c(CC)nc2c(OCC(=O)C(C)(C)C)cccn12	none
Cc1ccc(N(CC(=O)NCCc2ccc(Cl)cc2)S(=O)(=O)N(C)C)cc1	GLP-1R inv ag inconclusive (no result: DRD3 antagonist)
Cc1cnc(CN2CCCC(C(=O)c3ccc4c5c(cccc35)CC4)C2)[nH]1 (configuration not stated)	DRD3 antagonist -53, GLP-1R inv ag inconclusive
CN(C)S(=O)(=O)c1ccc2c(c1)/C(=C/c1cc3c([nH]1)CCCC3)C(=O)N2	DRD3 antagonist -86
CCCC(=O)N1c2nc(-c3ccco3)nn2C2(CCCCC2)[C@@H]2CCCC[C@@H]21	none (no result: GLP-1R agonist, DRD3 antagonist)
N#CC(=C1NC(=O)c2ccccc21)c1nc2ccccc2n1CCO	DRD3 antagonist inconclusive, GLP-1R inv ag 10µM
CSc1cccc(Nc2cc(C(=O)NCCc3ccc(Cl)cc3)c3ccccc3n2)c1	GLP-1R inv ag 5µM (no result: DRD3 antagonist)
Cc1ccc(-c2nc3c(Cl)cc(C(F)(F)F)cn3c2Cc2ccsc2)cc1	DRD3 antagonist -59
COc1ccc2[nH]c3c(c2c1)CCN1C(=O)C(CC(=O)NCC24CC5CC(CC(C5)C2)C4)C[C@H](C(=O)N2CCOCC2)[C@@]31C (some centres not stated)	GLP-1R inv ag inconclusive
CC(=O)O[C@]1(C(=O)CO)[C@@H](C)C[C@H]2[C@@H]3CCC4=CC(=O)C=C[C@]4(C)[C@@]3(F)[C@@H](O)C[C@]21C	none (no result: DRD3 antagonist, GLP-1R inv ag, DRD3 agonist)
COc1ccc(NC(=O)c2cnn(-c3ccc(C)cc3)c2-n2cccc2)cc1Cl	GLP-1R inv ag inconclusive (no result: GLP-1R agonist, DRD3 antagonist)
COc1ccc(-c2nc(CSc3nncn4c3cc3oc(C)cc34)c(C)o2)cc1	none (no result: GLP-1R agonist, DRD3 antagonist)
Cc1ccc(CN(C(=O)c2ccccc2F)c2ccccn2)o1	none (no result: GLP-1R agonist, DRD3 antagonist)
O=C(c1ccc2c(c1)CCC2)N1CCN(Cc2c(F)cccc2Cl)CC1	GLP-1R inv ag 10µM
CCN1CCN(c2ncc(C(=O)Nc3c(F)cc(F)cc3Br)c3ccccc23)CC1	DRD3 antagonist -62.2, GLP-1R inv ag inconclusive
O=C(Nc1ccc2c(c1)OCCO2)c1ccc(Cl)c(Cl)c1	none
Cc1ccc(S(=O)(=O)N2CCCc3cc(NS(=O)(=O)c4ccccc4)ccc32)cc1	GLP-1R inv ag inconclusive (no result: GLP-1R agonist, DRD3 antagonist)
CC1CCN(CC(=O)Nc2ccc(S(=O)(=O)N3CCC(C)CC3)cc2)CC1	GLP-1R inv ag inconclusive
Cc1nnc(NC(=O)c2ccc(S(=O)(=O)N(C)Cc3ccccc3)cc2)o1	DRD3 antagonist -72, GLP-1R inv ag inconclusive
OC(COc1ccc2cc(Br)ccc2c1)CN1CCN(c2ccccn2)CC1 (configuration not stated)	DRD3 agonist 227.3
COc1ccc(CCc2ccc3ccccc3n2)cc1	GLP-1R inv ag 10µM
Cc1ccc(CNC(=O)NCc2noc3ccc(C)cc23)cc1	none (no result: GLP-1R agonist, DRD3 antagonist)
Cc1n[nH]c(C)c1S(=O)(=O)N(CC(=O)NCc1ccccc1Cl)c1ccc(C(C)C)cc1	GLP-1R inv ag 10µM (no result: DRD3 antagonist)
CCOC(=O)c1cnc(-n2nc(C)cc2C)nc1NCc1ccccc1	GLP-1R inv ag 3.5µM
O=C1CCC[C@@H]2C[C@@]3(C[C@@H]4CCN1[C@H]24)Nc1cc(Cl)ccc1NC3=NC1CCCCC1	DRD3 antagonist -77.6
O=C(COC(=O)CCC(=O)c1cccs1)Nc1ccc(F)c(F)c1F	none
CCOc1ccc(OCCOCCN2CCc3ccccc3C2)cc1	DRD3 antagonist -58
O=C(Nc1cccc(Cl)c1)c1ccc2nc(Cc3ccccc3)oc2c1	GLP-1R inv ag 10µM (no result: GLP-1R agonist, DRD3 antagonist)
COc1ccc(NS(=O)(=O)c2cc3[nH]c(=O)c(=O)[nH]c3cc2C)cc1Cl	none (no result: GLP-1R agonist, DRD3 antagonist)

Source: PubChem BioAssay
